# Laboratory results: paper PMC4336329 (PLoS ONE, 2015)
# Out of some 310,000 compounds screened, about 14,000 (4.5%) showed an effect of 50% or more. Effects have a minus sign here. This is one part of a sample in which strong results are shown more often than they occur.
# Target: human ether-à-go-go-related gene (hERG) potassium channel (human, UniProt Q12809)
# Test: primary screen, population patch clamp on CHO cells stably expressing hERG; higher = less effect of the substance
# 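Further: peak tail current of the secondary pulse compared with the same well before compound.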
# human ether-à-go-go-related gene (hERG) potassium channel, sequence (Q12809 whole entry, looked up): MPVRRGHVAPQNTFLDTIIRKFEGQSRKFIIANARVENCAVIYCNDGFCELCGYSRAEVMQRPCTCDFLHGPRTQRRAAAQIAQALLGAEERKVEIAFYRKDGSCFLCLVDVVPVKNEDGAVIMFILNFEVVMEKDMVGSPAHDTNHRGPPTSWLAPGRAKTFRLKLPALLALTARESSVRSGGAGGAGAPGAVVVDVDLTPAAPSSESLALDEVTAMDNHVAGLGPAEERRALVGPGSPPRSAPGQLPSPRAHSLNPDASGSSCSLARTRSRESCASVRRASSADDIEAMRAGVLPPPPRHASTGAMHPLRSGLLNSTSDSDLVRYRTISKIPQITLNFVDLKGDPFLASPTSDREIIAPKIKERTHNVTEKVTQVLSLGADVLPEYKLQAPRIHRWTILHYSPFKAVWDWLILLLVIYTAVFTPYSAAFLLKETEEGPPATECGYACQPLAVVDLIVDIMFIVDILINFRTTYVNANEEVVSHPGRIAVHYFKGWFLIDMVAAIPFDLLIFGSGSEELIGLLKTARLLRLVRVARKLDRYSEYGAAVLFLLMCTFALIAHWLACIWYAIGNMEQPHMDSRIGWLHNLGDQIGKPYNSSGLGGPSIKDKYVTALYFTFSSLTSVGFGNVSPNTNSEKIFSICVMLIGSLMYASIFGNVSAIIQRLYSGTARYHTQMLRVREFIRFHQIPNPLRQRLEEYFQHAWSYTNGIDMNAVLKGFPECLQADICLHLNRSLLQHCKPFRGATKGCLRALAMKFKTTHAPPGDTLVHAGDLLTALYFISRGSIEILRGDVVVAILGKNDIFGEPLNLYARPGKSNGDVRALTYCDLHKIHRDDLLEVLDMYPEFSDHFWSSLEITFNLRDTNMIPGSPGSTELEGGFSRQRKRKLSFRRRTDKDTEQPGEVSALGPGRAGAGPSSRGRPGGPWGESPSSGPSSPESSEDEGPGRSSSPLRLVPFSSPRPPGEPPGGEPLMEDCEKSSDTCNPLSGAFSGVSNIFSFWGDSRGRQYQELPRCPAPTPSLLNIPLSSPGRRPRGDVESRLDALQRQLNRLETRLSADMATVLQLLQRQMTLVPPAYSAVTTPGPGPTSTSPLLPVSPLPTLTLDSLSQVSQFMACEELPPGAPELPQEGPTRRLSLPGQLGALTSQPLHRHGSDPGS
row,Compound,"hERG current change (%, negative = inhibition) at 10uM [%]"
1,CCCNc1nc2c(c(=O)n(C)c(=O)n2C)n1Cc1ccc(F)cc1,-12.8
2,Cl.Clc1ccccc1CNCc1ccncc1,-0.497
3,O=C(CCc1ccccc1)NNC(=O)c1ccc(NC(=O)c2ccccc2)cc1,2.53
4,CCCCOP(=O)(OCCCC)/C(C#N)=C(/C)O,13.1
5,N#Cc1c(C(F)(F)F)cc(-c2ccc(Cl)c(Cl)c2)nc1SCCN1CCOCC1,6.62
6,COc1ccc2[nH]c3c(=O)n4c(nc3c2c1)SCC4,6.11
7,O=C(O)C(CCCCN1C(=O)C2C3C=CC(C3)C2C1=O)N1C(=O)C2C3C=CC(C3)C2C1=O (centres unmarked),2.41
8,CCSc1ccccc1C(=O)Nc1ccc([N+](=O)[O-])cc1OC,-51.9
9,Cc1cc(=O)[nH]c(N/N=C/c2c(C)oc3ccccc23)n1,-0.943
10,CCCCC1=CC2=CC(=O)C(C)(OC(=O)CC)C(=O)C2=CN1Cc1ccccc1 (centres unmarked),-42.9
11,CCN1CCCC1CNCc1ccc(Cl)cc1Cl.Cl (centres unmarked),-64.6
12,CCCn1ncc(CN2CCC(Cc3cccc(F)c3)(C(=O)OCC)CC2)c1C,-59.7
13,Nc1nc2ccccc2n1CCN1CCCC1,6.04
14,COc1ccccc1Nc1nnc(SCC(=O)N2CCCC2=O)s1,-11.4
15,COc1cccc(CC2(CO)CCCN(Cc3ccc(CN4CCCCC4)s3)C2)c1 (centres unmarked),-22.1
16,Cc1cccc(NC(=S)N(CCN(C)C)Cc2cccs2)c1,-25.8
17,O=C(CCCn1c(SCc2cc(=O)n3ccccc3n2)nc2ccccc2c1=O)NCC1CCCO1 (centres unmarked),-1.72
18,C=CCN1CCN(C(=O)c2cc3c(s2)CCC(CC)C3)CC1 (centres unmarked),-57.3
19,CC(=O)N(C)c1ccc(NS(=O)(=O)Cc2ccccc2)cc1,-8.12
20,COc1ccc2[nH]c3c(N4CCN(Cc5ccc6c(c5)OCO6)CC4)ncnc3c2c1,-18.8
21,O=C(COc1ccc(Br)cc1CO)Nc1ccc(F)cc1,-32.8
22,O=C(NC1CCCCC1)N1CCN(C(=O)c2ccco2)CC1,-6.24
23,CCOc1ccc2c(c1)C(c1cccs1)=NNC(c1cccnc1)=N2,-65.4

row,Compound,"hERG current change (%, negative = inhibition) at 10uM [%]"
1,Cc1cccc(NC(=O)Cc2c(F)cccc2Cl)n1,5.01
2,O=C(c1csc2c1CCCC2)N1CCN(c2ccccc2)CC1,-14.8
3,CCOc1cc2c(Cl)ncnc2c(OCC)c1OCC,23.3
4,CCOc1cc(/C=N/NC(=O)c2ccncc2)ccc1OS(C)(=O)=O,-3.33
5,COc1ccccc1NC(=O)NCC(c1ccco1)N1CCCCC1 (centres unmarked),14.8
6,Cc1ccc(-c2ccc(S(=O)(=O)N3CC(C)OC(C)C3)cc2)cc1 (centres unmarked),18.7
7,CCn1c(SCC(=O)N2CCCCC2)nc2c1c(=O)n(C)c(=O)n2C,14.3
8,C=CCNC(=O)C1CCN(c2ccc(S(=O)(=O)N3CCOCC3)cc2[N+](=O)[O-])CC1,-24
9,COc1cc([N+](=O)[O-])ccc1NC(=O)COC(=O)CCOc1ccc(C)cc1,-11.2
10,OCC1(Cc2ccc(Cl)cc2)CCN(CCCc2ccccc2)CC1,-83.9
11,Cc1nc(SCC(N)=O)[nH]c(=O)c1Cc1ccc(OC(C)C)cc1,3.98
12,CC(C)(C)C1CCC(OC(=O)C[N+]2(C)CCCCC2)CC1.[I-] (centres unmarked),23.1
13,CCOc1ccc(NC(=O)CN2CCN(CC(=O)Nc3ccccc3OC)CC2)cc1,-74.1
14,O=C(O)C1=C[C@@H](C2CC2)C[C@@H](OCc2ccc(CO)cc2)O1,21.4
15,O=C(CN1CCN(S(=O)(=O)c2ccccc2)CC1)Nc1ccc(Cl)c([N+](=O)[O-])c1,-65
16,CC(C)/C=N\NC(=O)CCCCC(=O)N/N=C/C(C)C,6.11
17,CCOC(=O)C1CCN(C2=NC(=O)/C(=C/c3ccc(Cl)cc3)S2)CC1,-64.8
18,COc1ccc(-c2csc(Nc3cccc(C)n3)n2)cc1C,5.87
19,CCOc1ccc(N2CC(C(=O)NC3CCCC3)CC2=O)cc1 (centres unmarked),2.11
20,O=C(COC(=O)c1cc(S(=O)(=O)N2CCOCC2)ccc1F)NC1CCCCC1,-2.25
21,CCOCCCNC(=O)C(NC(=O)c1ccc(NC(C)=O)cc1)c1ccc(C)cc1 (centres unmarked),-20.5
22,COc1ccc(C(=O)/C=C/NCc2ccc(F)cc2)cc1OC,-65
23,CC1CCCC(C)N1CCCNC(=O)CCn1c(=O)c2cccn2c2cccnc21 (centres unmarked),16.7

row,Compound,"hERG current change (%, negative = inhibition) at 10uM [%]"
1,CC1CCN(CCCCOc2ccccc2F)CC1.O=C(O)C(=O)O,-13.3
2,CC(C)C[C@@H](N)c1nnc(SCC(=O)c2ccc(Cl)cc2)o1.Cl,-37.1
3,N#CSCC(=O)c1cccc2ccccc12,-24.8
4,CCCCCn1c(=O)c(F)cn(Cc2ccc(OC)c([N+](=O)[O-])c2)c1=O,-56.6
5,COc1cc(NC(=O)c2ccc(N)nc2)cc(C(=O)Nc2cccc(C(F)(F)F)c2)c1,-5.66
6,CC1(C)CC(=O)C2=C(C1)OC1=C(C(=O)CC(C)(C)C1)C2c1ccccc1,16.9
7,COc1cc(C(=O)NCCNc2nc3ccc(C)cc3cc2C#N)cc(OC)c1OC,-4.74
8,COc1ccc(N2CC(C(=O)Nc3nc(-c4ccccc4)c(C(C)=O)s3)CC2=O)c(OC)c1 (centres unmarked),-0.242
9,Cc1cc(/C=C(\C#N)C(=O)O)c(C)n1CCC(C)C,10.5
10,Cc1cc(OC(C)C(=O)N/N=C/CC(C)c2ccccc2)ccc1Cl (centres unmarked),16.1
11,O=C(CNC(=O)c1cccs1)N/N=C/c1cccc(Cl)c1,-5.74
12,CCn1c(N2CCN(CC(=O)c3c(C)n(C)c4ccc(OC)cc34)CC2)nc2c1c(=O)[nH]c(=O)n2C,3.19
13,CSc1nnc(C(C)(C)C)c(=O)n1/N=C/c1ccc(Cl)cc1,0.0206
14,CCCCN(CCCC)S(=O)(=O)c1ccc(NC(=O)CN2CCOCC2)cc1,-53.6
15,CCOc1ccc(N2C(=O)CC(Cc3ccc(Br)cc3)C2=O)cc1 (centres unmarked),5.77
16,Cc1ccc(CN2CCCC(C(=O)c3sccc3C)C2)o1 (centres unmarked),-11
17,Cc1ccc(C(=O)NC(=S)Nc2ccc(N3CCN(C(=O)c4ccco4)CC3)cc2)cc1,17.1
18,Cn1ccnc1SCCNC(=O)CCc1nnc(CCc2ccccc2)o1,-10.2
19,COC(=O)c1ccc(-n2cncn2)c([N+](=O)[O-])c1,12
20,CN(c1ccc(C(=O)N2CCOCC2)cc1)S(=O)(=O)c1cccs1,29
21,COc1ccc(-c2nnc3sc(C4CCCCC4)nn23)cc1OC,-51.1
22,O=C(O)CN1C(=O)c2ccc(Oc3ccc([N+](=O)[O-])cc3)cc2C1=O,23.2
